High-throughput results: PubChem BioAssay, National Center for Advancing Translational Sciences (NCATS)
TDP1 cell CPT: growth inhibition of DT40 Tdp1-/-;hTDP1 cells with camptothecin (screen for TDP1 inhibitors); Potency, µM (doses to about 46.2 µM), without a hit: at the highest dose activity change, negative = growth inhibition, actives largely listed as inhibitors; chicken DT40 Tdp1-/-;hTDP1 cells + 20 nM CPT, ATP luminescence, 48 h; actives 12% (n = 420,000); further: potency means the concentration at half of the fitted maximal effect; nearly all actives have a fitted effect of over 55% in size
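Chicken DT40 Tdp1-/- cells complemented with human TDP1, 400 cells/well, exposed to compounds plus 20 nM camptothecin for at least 48 h at 37 C; viability read as ATP content by CellTiter-Glo luminescence.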
CtBP-E1A inh: CtBP/E1A binding inhibition. AlphaScreen GST-E1A/His-CtBP binding, 1536-well; active compounds read low. activity change, % (test concentration not listed). actives 0.49% (n = 340,000); in the data active means activity change below about -65%; inconclusive means mostly about -30% to -63%
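Homogeneous bead-based format: GST-tagged E1A captured on glutathione donor beads, His-tagged CtBP on nickel acceptor beads; compounds precede bead addition by 2 h at 37 °C.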
TDP1 block: inhibitors of human tyrosyl-DNA phosphodiesterase TDP1; Potency, µM (highest dose often 130 µM), for the others: at the highest dose activity change, negative = inhibition, most hits filed as inhibitors; actives 0.28% (n = 350,000); recombinant TDP1, AlphaScreen DNA substrate cleavage; Q9NUW8; further: potency means the concentration at half of the fitted maximal effect; nearly all actives have a fitted effect of over 40% in size
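Signal: AlphaScreen proximity between streptavidin donor and anti-FITC acceptor beads on intact substrate. Reaction: Tdp1 1 nM, substrate 15 nM final, 5 min RT after 15 min compound preincubation.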
Six1-Eya2 inh: blocks human Six1 binding to Eya2; Q15475+O00167; AlphaScreen GST-Six1/His-Eya2 binding, biochemical; active compounds read low; activity change, % (concentration not given with the values); actives 0.56% (n = 360,000); in the data active means activity change below about -65%; inconclusive means mostly about -30% to -63%
Target sequence (O00167 whole entry, looked up): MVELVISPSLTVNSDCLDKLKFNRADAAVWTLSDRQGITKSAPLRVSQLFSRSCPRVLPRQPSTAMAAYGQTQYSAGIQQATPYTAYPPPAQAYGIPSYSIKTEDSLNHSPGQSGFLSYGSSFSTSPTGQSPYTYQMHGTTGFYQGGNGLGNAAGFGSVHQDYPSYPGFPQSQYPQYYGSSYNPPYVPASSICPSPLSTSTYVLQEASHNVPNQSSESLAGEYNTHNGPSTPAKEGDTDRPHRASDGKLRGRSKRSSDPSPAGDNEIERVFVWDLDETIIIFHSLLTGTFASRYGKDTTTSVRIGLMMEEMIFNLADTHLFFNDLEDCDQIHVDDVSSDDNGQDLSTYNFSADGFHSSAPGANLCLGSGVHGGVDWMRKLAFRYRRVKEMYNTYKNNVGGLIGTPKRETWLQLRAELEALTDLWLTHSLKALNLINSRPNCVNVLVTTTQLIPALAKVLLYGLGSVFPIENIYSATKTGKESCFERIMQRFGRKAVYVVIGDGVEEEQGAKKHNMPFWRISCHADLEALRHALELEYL
Target sequence (Q15475 whole entry, looked up): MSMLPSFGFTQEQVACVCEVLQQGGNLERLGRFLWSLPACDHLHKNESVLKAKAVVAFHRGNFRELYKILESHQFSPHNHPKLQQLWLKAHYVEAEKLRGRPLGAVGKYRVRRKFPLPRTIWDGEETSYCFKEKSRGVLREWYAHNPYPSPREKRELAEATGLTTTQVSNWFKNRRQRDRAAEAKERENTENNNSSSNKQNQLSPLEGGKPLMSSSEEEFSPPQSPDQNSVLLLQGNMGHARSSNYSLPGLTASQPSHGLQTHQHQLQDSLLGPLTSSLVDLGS
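AlphaScreen luminescence read after one hour at 37 °C in darkness. Pin-transferred compounds met GST-Six1 and His-Eya2 protein (5X stock 250 nM/500 nM) plus glutathione donor and Ni-chelate acceptor beads (5X, 50 ug/mL).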
TDP1 cell noCPT: qHTS for Inhibitors of human tyrosyl-DNA phosphodiesterase 1 (TDP1): qHTS in cells in absence of CPT | DT40 Tdp1-/- hTDP1 cells, no CPT, ATP luminescence, 48 h | Potency, µM (series often up to 46.2 µM), inactives show at the highest dose activity change, negative = growth inhibition, hits mostly inhibitors | actives 15% (n = 420,000) | AID 686978, 2013; further: potency means the concentration at half of the fitted maximal effect; nearly all actives have a fitted effect of over 55% in size
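Growth kinetics read by CellTiter-Glo luminescence after ≥48 hr at 37 °C. Cells: DT40 Tdp1-/- stably carrying human TDP1, 400 per well, compound exposure in the absence of CPT (DMSO vehicle).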
IL-1B inflam inh: inflammasome signaling inhibition, IL-1 beta readout | THP-1 LPS/ATP IL-1B secretion, AlphaLISA, 16 h; active compounds read low | activity change, % at 57.5 µM | actives 4.7% (n = 360,000) | AID 743279; in the data active means activity change below about -50%; inconclusive means mostly about -30% to -49%
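THP-1 cells pretreated 1 hr with compounds (up to 57.5 uM final), then stimulated with LPS (250 ng/mL final) plus ATP (1.25 mM final); secreted IL-1B measured by AlphaLISA after 16 hr, decreased signal indicating inhibition.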
The depositor's hits bear a star; ? = inconclusive; · = no result given; [ ] = remark or other dose. An excerpt weighted towards active compounds, which were near 18% of everything screened. Unless noted, the call rests on the fitted dose curve; in most records, active means well fitted curve in the direction sought with a large enough effect; inconclusive means small, poorly fitted or top-dose-only effect, or another doubt; inactive means no such curve, though single readings can be large; an effect the other way counts as inactive or inconclusive. On the % scale 0 is the no-effect control and ±100 the full control effect.

SMILES	TDP1 cell CPT	CtBP-E1A inh	TDP1 block	Six1-Eya2 inh	TDP1 cell noCPT	IL-1B inflam inh
COc1ccccc1-c1nc(S(=O)(=O)c2ccccc2)c(N2CCC(C)CC2)o1	23.1µM*	·	6.3%	·	3.66µM*	·
COc1ccc(-c2cc(C(F)(F)F)nc(SCC(=O)NCc3ccc(F)cc3)n2)cc1	?	·	3.2%	·	?	·
Cn1ncc(SCc2ccccc2)c(Cl)c1=O	9.2µM*	-0.6	-1.3%	4.7	10.3µM*	·
CCCCCNC(=O)C(c1ccc(-c2ccccc2)cc1)n1c(=O)c(-c2ccccc2)nc2ccccc21 (stereo unspecified)	?	-2.0	·	3.6	?	51.6
COc1cccc(C2CC(c3ccc(Cl)cc3)n3nc(N)nc3N2)c1 (stereo unspecified)	?	-13.2	-1.2%	-0.1	-19.0%	-13.9
COc1ccc(-c2noc(CN(C)S(=O)(=O)c3ccccc3)n2)cc1OC	16.4µM*	-0.1	·	4.0	?	-10.0
COc1ccccc1/C=C/c1nc(C#N)c(N2CCCCC2)o1	-72.2%	·	7.0%	·	16.4µM*	·
Cc1ccc(O)c(-c2cc3ccccc3[nH]2)c1	-6.4%	-1.5	9.1%	-13.0	-36.2%	-13.2
COc1ccc2oc(C(=O)OCC(=O)N3CCN(c4ccccc4)CC3)c(C)c2c1	-19.8%	-6.6	0.5%	-3.6	?	12.1
CCOc1ccc2nc(N3CCN(C(=O)c4ccco4)CC3)sc2c1	?	·	0.0%	·	18.4µM*	·
CN(c1ccccc1)S(=O)(=O)c1ccc(NC(=O)c2cc(=O)c3ccccc3o2)cc1	13µM*	·	6.1%	·	16.4µM*	·
COc1cccc(/C=C/c2nc(C#N)c(N3CCCCCC3)o2)c1	?	·	7.0%	·	18.4µM*	·
Fc1cccc(Cl)c1C1SCc2nc3ccccc3n21 (stereo unspecified)	16.4µM*	-23.4	·	1.5	14.6µM*	23.7
CCOc1ccccc1NC(=S)N1CCN(c2ccc(OC)cc2)CC1	-29.0%	-16.5	8.1%	-18.2	-20.0%	-7.8
CCOc1ccc2nc(N3CCC(C(=O)N4CCN(c5ccccn5)CC4)CC3)sc2c1	5.8µM*	-6.8	9.8%	-11.8	6.51µM*	-6.6
C[C@@H]1C[C@H]2C3C[C@H](F)C4=CC(=O)C=CC4(C)[C@@]3(F)[C@@H](O)CC2(C)[C@@]1(O)C(=O)COC(=O)C(C)(C)C (stereo partly specified)	14.3%	·	·	·	?	·
COc1ccc(N2CC(NC(=O)COc3ccc4ccccc4c3)CC2=O)cc1OC (stereo unspecified)	-27.0%	·	5.2%	·	-22.8%	·
C=CCC[C@H](Cc1ccc(F)cc1)C(=O)OC[C@H](Cc1c[nH]c2ccccc12)NC(=O)[C@@H](CC=C)CC(=O)N[C@@H](CO)Cc1ccccc1	5.8µM*	2.5	0.5%	2.9	16.4µM*	69.5
CCNC(=O)C1(C)CCCN1C(=O)c1ccc(C#N)cc1 (stereo unspecified)	-12.4%	5.5	·	3.5	-5.1%	0.0
O=C(Cc1cccs1)Nc1cccc(-c2nnc(-c3ccco3)o2)c1	16.4µM*	-7.9	0.0%	-3.8	11.6µM*	?
CCOc1cc(C2Sc3ccccc3NC3=C2C(=O)c2ccccc23)ccc1O (stereo unspecified)	?	·	11.6%	·	?	·
COc1ccc(OC)c2c1CCC1(C2)NC(=O)NC1=O (stereo unspecified)	5.0%	0.0	·	7.9	8.8%	13.0
Cc1ccc2ccc(C(Nc3ccccc3)c3ccc(Cl)cc3)c(O)c2n1 (stereo unspecified)	4.11µM*	-20.8	·	-20.3	3.26µM*	65.4
COC(=O)c1ccc(CN(c2ccc(C)cc2)S(=O)(=O)c2ccc3c(c2)OCCO3)o1	11.6µM*	-0.8	6.1%	-11.1	16.4µM*	37.8
CCC(C)N=CC1=C(O)CC(c2ccccc2)CC1=O (stereo unspecified)	-0.9%	7.6	0.0%	7.5	-1.1%	-7.3
SMILES	TDP1 cell CPT	CtBP-E1A inh	TDP1 block	Six1-Eya2 inh	TDP1 cell noCPT	IL-1B inflam inh
O=C(O)C(=O)/C(=C\c1ccc(Cl)cc1)c1ccc2ccccc2n1	8.4%	-0.8	4.2%	-0.5	?	32.2
COc1cc(NC(=O)Cn2nnc(-c3ccccc3N)n2)cc(OC)c1	?	4.7	5.3%	-4.5	?	-58.8*
Cc1c(C)n(C)c2ccc(C(=O)NCCN3CCOCC3)cc12	-2.7%	-0.3	4.3%	0.8	27.8%	-26.3
COC(=O)N1CC(=O)N(OC)C1c1ccc(Cl)cc1Cl (stereo unspecified)	-1.5%	2.1	3.9%	-0.1	-15.4%	3.4
Cc1cc2c(cc1C)-c1c(ssc1=Nc1ccc(S(N)(=O)=O)cc1)C(C)(C)N2	?	·	9.9%	-1.7	16.4µM*	15.4
COc1cccc(-c2cc3nc(C)c(C)c(N4CCN(C(=O)c5ccoc5)CC4)n3n2)c1	13µM*	4.7	·	-3.5	8.2µM*	1.3
O=C(N/N=C/C=N/NC(=O)c1ccco1)c1ccco1	-18.7%	-18.7	0.3%	-2.9	-0.2%	10.2
Cc1ccc(C)c(N2CCN(c3cnn(-c4nc5ccccc5s4)c(=O)c3Cl)CC2)c1	9.2µM*	-16.7	-1.8%	1.9	9.2µM*	-5.1
COc1cc(NS(=O)(=O)c2ccc(N/C=C\C(=O)c3ccc(C)cc3)cc2)nc(OC)n1	11.6µM*	-9.7	·	-25.1	20.6µM*	0.0
c1ccc(C(c2ccccc2)c2noc(CN3CCN(CC4CC4)CC3)n2)cc1	14.6µM*	1.7	2.6%	-6.0	?	-19.3
Cc1cccc(NC(=O)C(C)Sc2ncnc3sccc23)c1 (stereo unspecified)	18.4µM*	4.5	·	17.0	14.6µM*	-1.6
CCCCCCSc1nnc(-c2cnn(-c3ccccc3)c2-n2cccc2)n1C	?	-10.0	4.7%	-14.9	20.6µM*	-15.7
CCc1ccc(NC(=O)c2cc(=O)c3ccc(C)c(C)c3o2)cc1	4.11µM*	·	0.0%	·	3.26µM*	·
COc1cc(C(=O)OCC(=O)NCCCc2ccccc2)ccc1OCC(C)C	-9.8%	9.4	5.1%	4.5	14.4%	17.3
CCOc1ccccc1-c1nc(C(N)=O)c2[nH]c(=O)n(-c3ccc(F)cc3)c2n1	-4.8%	-5.9	1.3%	4.6	-29.8%	32.0
COc1cc(C(=O)OCC(=O)Nc2sccc2C(N)=O)cc(OC)c1OC	4.61µM*	1.4	2.4%	-10.4	3.66µM*	78.2
O=C1NC[C@H](CCCCN2C[C@H](Cc3ccccc3)N(CCc3ccccc3)C(=O)C2=O)N(CC2CCCCC2)C1=O	-2.4%	26.1	·	22.8	-16.4%	0.0
